Test results from PubChem BioAssay (Tox21).
Inconclusive results are not listed. More than one record can exist for a structure, and the calls need not agree. The source made the active and inactive calls. Unless noted, calls come from the whole dose curve; as a rule, active = well fitted curve in the direction sought with a large enough effect in the repeat runs; inconclusive = weak or mixed curves; inactive = no such curve, though single readings can be large; an effect the other way counts as inactive or inconclusive.

Columns and labels:
[1] = qHTS assay to identify small molecule agonists of the estrogen receptor alpha (ER-alpha) signaling pathway in the presence of an antagonist - cell viability counter screen (AID 1259386);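 note: cells exposed to compounds for 22 h at 37 °C before the viability read; nearly all actives have a fitted effect of over 30% in size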; note: potency is the fitted concentration of half-maximal effect
How it was run: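 Cells are starved of estrogens for 5 days in charcoal-stripped serum, seeded for 24hr and co-treated with ICI-182,780 (10.0nM final) and test compounds. After 22hr at 37C, viability is read as CellTiter-Fluor fluorescence.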

[2] = target: Progesterone receptor (Homo sapiens) (UniProt P06401); assay: qHTS assay to identify small molecule agonists of the progesterone receptor (PR) signaling pathway (AID 1346784; calls by dose curve; note: nearly all actives have a fitted effect of over 30% in size)
How it was run: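 Seed PR-UAS-bla HEK 293T cells (2% charcoal-stripped FBS), incubate 6 hr at 37C; add compounds in DMSO, 16 hr at 37C; add LiveBLAzer B/G substrate, 2 hr RT; read fluorescence intensity.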

[3] = target: Progesterone receptor (Homo sapiens) (UniProt P06401); assay: qHTS assay to identify small molecule antagonists of the progesterone receptor (PR) signaling pathway (AID 1346795; active = well fitted inhibition curve with a large enough effect in the signal ratio in the repeat runs, not every such curve was filed as active; the % refers to the signal ratio)
How it was run: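 Screening used a GripTite HEK293T line with PR-responsive UAS-beta-lactamase. Cells were challenged with compound in the presence of 1 nM R5020 final for 16 hr at 37C; B/G FRET substrate, 2 hr room temperature, fluorescence.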

[4] = qHTS assay to identify small molecule antagonists of the progesterone receptor (PR) signaling pathway - cell viability counter screen (AID 1346798); note: series mostly up to about 92 µM; nearly all actives have a fitted effect of over 50% in size
How it was run: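 Measures cytotoxicity in parallel with the PR antagonist reporter read: HEK293T PR-UAS-bla cells get compound and R5020 for 16 hr, and remaining viable cells are quantified by CellTiter-Glo luminescence.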

[5] = qHTS assay to identify small molecule agonists of the progesterone receptor (PR) signaling pathway - cell viability counter screen (AID 1346799; calls by dose curve; note: nearly all actives have a fitted effect of over 45% in size)
How it was run: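 Using the same plates as the PR reporter screen, HEK293T PR-UAS-bla cells received compounds for 16 hr at 37C and were then lysed with CellTiter-Glo; luminescence was read 30 min later at room temperature.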

[6] = qHTS assay to identify small molecule antagonists of the TGF-beta/Smad signaling pathway - cell viability counter screen (AID 1346824); note: nearly all actives have a fitted effect of over 50% in size
How it was run: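 SBE-bla HEK 293T cells were plated overnight at 37 C, then given compounds in DMSO plus TGF-beta1 (added as 0.25 ng/mL solution) for 5 hr. After the bla read, CellTiter-Glo was added to the same wells and luminescence read after 30 min at room temperature.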

[7] = qHTS assay to identify small molecule agonists of the TGF-beta/Smad signaling pathway - cell viability counter screen (AID 1346829); note: top concentration of the series differs between compounds; nearly all actives have a fitted effect of over 45% in size
How it was run: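 Compound-treated SBE-bla HEK 293T cells (5 hr, 37 C) were assessed for viability with CellTiter-Glo in parallel with the reporter read.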

[8] = qHTS assay to identify small molecule agonists of the TGF-beta/Smad signaling pathway (AID 1346859; active = well fitted activation curve with a large enough effect in the signal ratio in the repeat runs, not every such curve was filed as active; the % refers to the signal ratio; note: series mostly up to about 77 µM)
How it was run: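 Beta-lactamase reporter activity downstream of Smad binding elements was measured in stably transfected HEK 293T cells; compounds were incubated for 5 hr, substrate for 2 hr at room temperature.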

[9] = target: Thyrotropin-releasing hormone receptor (Homo sapiens) (UniProt P34981); assay: qHTS assay to identify small molecule antagonists of the thyrotropin-releasing hormone receptor (TRHR) signaling pathway (AID 1346877; active = well fitted inhibition curve with a large enough effect in the repeat runs, not every such curve was filed as active; note: series mostly up to about 51 µM)
How it was run: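 Cells (TRHR-HEK293) are plated and kept 18 h at 37 °C/5% CO2. A calcium-sensitive dye is added for 2 h, compound follows for 5 min at room temperature, and TRH is then given at 1 nM final.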

[10] = target: Thyrotropin-releasing hormone receptor (Homo sapiens) (UniProt P34981); assay: qHTS assay to identify small molecule agonists of the thyrotropin-releasing hormone receptor (TRHR) signaling pathway (AID 1346891; calls by dose curve;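 note: HEK293 cells expressing TRHR with calcium dye readout; series mostly up to about 58 µM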)
How it was run: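 Overnight-plated (18 h, 37 °C, 5% CO2) TRHR-Hek293 cells; 2 h calcium dye at 37 °C; compound in DMSO; 3-min kinetic fluorescence read.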

[11] = Human pregnane X receptor (PXR) small molecule agonists, qHTS cell viability counter screen (AID 1346977); note: nearly all actives have a fitted effect of over 50% in size; note: potency is the fitted concentration of half-maximal effect
How it was run: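 After a 5hr pre-incubation, PXR-Luc HepG2 cells received compounds plus positive control in DMSO and were kept 24hr at 37C. Cell viability was quantified by fluorescence from CellTiter-Fluor added for the final hour.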

[12] = Caspase-3/7 induction in HepG2 cells by small molecules, qHTS assay (AID 1346978); note: nearly all actives have a fitted effect of over 15% in size
How it was run: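 Wild-type HepG2 cells (2,000/well) were settled 5 h at 37 C, 5% CO2, then exposed to compounds in DMSO for 17 h. Caspase-3/7 activity was read by luminescence 30 min after adding Caspase-Glo 3/7 reagent at room temperature.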

[13] = Caspase-3/7 induction in CHO-K1 cells by small molecules, qHTS cell viability counter screen (AID 1346979); note: nearly all actives have a fitted effect of over 35% in size; note: potency is the fitted concentration of half-maximal effect
How it was run: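 Multiplexed with Caspase-Glo 3/7 in CHO-K1 cells, this counter screen added CellTiter-Fluor after 16hr of compound exposure and recorded fluorescence 1hr later.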

[14] = Caspase-3/7 induction in CHO-K1 cells by small molecules, qHTS assay (AID 1346980); note: nearly all actives have a fitted effect of over 15% in size
How it was run: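 Wild-type cells were seeded at 1,500 per well and settled 5 hr at 37 C, 5% CO2, then exposed to DMSO-dissolved compounds for 17 hr. Caspase-Glo 3/7 reagent was added, and luminescence was read after 30min at room temperature.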

[15] = Caspase-3/7 induction in HepG2 cells by small molecules, qHTS cell viability counter screen (AID 1346981); note: series mostly up to about 92 µM; nearly all actives have a fitted effect of over 30% in size
How it was run: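 Steps: seed 2,000 HepG2 cells per well; incubate 5 hr at 37 C; pin-add compounds in DMSO; incubate 16 hr; add CellTiter-Fluor; after 1 hr at 37 C and 5% CO2, read fluorescence.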

[16] = target: Nuclear receptor subfamily 1 group I member 2 (Homo sapiens) (UniProt O75469); assay: Human pregnane X receptor (PXR) small molecule agonists, qHTS assay (AID 1346982); note: nearly all actives have a fitted effect of over 35% in size; note: potency is the fitted concentration of half-maximal effect
How it was run: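 Agonist mode qHTS: PXR-Luc HepG2 cells plated 5 hr before DMSO-dissolved compounds were pinned in, cultured 24 hr at 37 C, 5% CO2; ONE-Glo luminescence readout.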

[17] = target: Nuclear receptor subfamily 1 group I member 2 (Rattus norvegicus) (UniProt Q9R1A7); assay: Rat pregnane X receptor (rPXR) activation by small molecules, qHTS assay (AID 1346983); conditions: rPXR luciferase reporter cells, One-Glo luminescence, 24 h; max activation: stronger effect = higher value; note: nearly all actives have a fitted effect of over 20% in size
How it was run: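 Cell-based rPXR luciferase reporter assay, 2,000 cells per well, rested 5hr at 37 C before compound addition in DMSO, then 24 hr at 37 C. One-Glo reagent was added and luminescence read after 30 min at room temperature.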

[18] = target: Nuclear receptor subfamily 1 group I member 2 (Homo sapiens) (UniProt O75469); assay: CYP3A4 induction through human pregnane X receptor (PXR) by small molecules, qHTS assay (AID 1346984); note: nearly all actives have a fitted effect of over 40% in size; note: potency is the fitted concentration of half-maximal effect
How it was run: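 Steps: seed DPX-2 cells, 5 hr at 37C; pin-transfer compounds; 24 hr at 37C; add Luciferin-IPA (3uM final), 3 hr at 37C; add One-Glo, 30 min RT; read luminescence.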

[19] = target: Nuclear receptor subfamily 1 group I member 2 (Homo sapiens) (UniProt O75469); assay: Human pregnane X receptor (PXR) activation by small molecules, qHTS assay (AID 1346985); note: nearly all actives have a fitted effect of over 40% in size; note: potency is the fitted concentration of half-maximal effect
How it was run: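 DPX-2 cells (HepG2 co-transfected with a PXR response element and a CYP3A4-promoter luciferase construct) were seeded at 2,000 per well, rested 5 hr at 37C, then exposed to DMSO-dissolved compounds for 24 hr. Activation was read as luciferase luminescence.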

[20] = target: Cytochrome P450 2D6 (Homo sapiens) (UniProt P10635); assay: Cytochrome P450 Family 2 Subfamily D Member 6 (CYP2D6) small molecule antagonists: luciferase reporter qHTS assay (AID 1671196); note: nearly all actives have a fitted effect of over 50% in size; note: potency is the fitted concentration of half-maximal effect
How it was run: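 P450-Glo format: CYP2D6 converts a proluciferin substrate to luciferin in an NADPH-driven reaction lasting 1 h at room temperature. Light output, proportional to CYP2D6 activity, reflects interference by test chemicals.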
% is set by controls: 0 for no effect and ±100 for the full control effect.

Sequence of Progesterone receptor (Homo sapiens) (P06401 whole entry, looked up): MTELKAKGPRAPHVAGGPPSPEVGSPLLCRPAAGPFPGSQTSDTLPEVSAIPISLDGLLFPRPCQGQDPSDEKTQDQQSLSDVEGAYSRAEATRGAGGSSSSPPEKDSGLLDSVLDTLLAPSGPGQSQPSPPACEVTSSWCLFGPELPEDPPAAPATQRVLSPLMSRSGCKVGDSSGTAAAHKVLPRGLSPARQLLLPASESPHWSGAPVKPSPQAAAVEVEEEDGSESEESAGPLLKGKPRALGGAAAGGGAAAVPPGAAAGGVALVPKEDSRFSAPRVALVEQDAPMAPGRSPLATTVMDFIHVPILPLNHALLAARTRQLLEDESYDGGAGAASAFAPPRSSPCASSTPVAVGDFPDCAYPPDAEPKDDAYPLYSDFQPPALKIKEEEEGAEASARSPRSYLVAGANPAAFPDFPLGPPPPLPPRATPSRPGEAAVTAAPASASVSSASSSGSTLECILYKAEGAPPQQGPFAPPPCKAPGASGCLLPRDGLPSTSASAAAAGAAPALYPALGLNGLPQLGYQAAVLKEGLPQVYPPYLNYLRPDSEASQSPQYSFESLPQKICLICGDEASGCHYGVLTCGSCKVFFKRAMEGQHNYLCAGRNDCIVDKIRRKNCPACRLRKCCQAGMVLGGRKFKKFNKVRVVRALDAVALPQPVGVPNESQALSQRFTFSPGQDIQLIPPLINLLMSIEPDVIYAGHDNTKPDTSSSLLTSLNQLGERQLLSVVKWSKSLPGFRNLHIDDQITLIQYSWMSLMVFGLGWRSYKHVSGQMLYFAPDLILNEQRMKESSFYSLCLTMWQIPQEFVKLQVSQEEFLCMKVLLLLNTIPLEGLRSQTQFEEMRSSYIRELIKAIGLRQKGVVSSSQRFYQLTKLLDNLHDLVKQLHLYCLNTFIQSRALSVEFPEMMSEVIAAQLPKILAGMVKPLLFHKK
Sequence of Cytochrome P450 2D6 (Homo sapiens) (P10635 whole entry, looked up): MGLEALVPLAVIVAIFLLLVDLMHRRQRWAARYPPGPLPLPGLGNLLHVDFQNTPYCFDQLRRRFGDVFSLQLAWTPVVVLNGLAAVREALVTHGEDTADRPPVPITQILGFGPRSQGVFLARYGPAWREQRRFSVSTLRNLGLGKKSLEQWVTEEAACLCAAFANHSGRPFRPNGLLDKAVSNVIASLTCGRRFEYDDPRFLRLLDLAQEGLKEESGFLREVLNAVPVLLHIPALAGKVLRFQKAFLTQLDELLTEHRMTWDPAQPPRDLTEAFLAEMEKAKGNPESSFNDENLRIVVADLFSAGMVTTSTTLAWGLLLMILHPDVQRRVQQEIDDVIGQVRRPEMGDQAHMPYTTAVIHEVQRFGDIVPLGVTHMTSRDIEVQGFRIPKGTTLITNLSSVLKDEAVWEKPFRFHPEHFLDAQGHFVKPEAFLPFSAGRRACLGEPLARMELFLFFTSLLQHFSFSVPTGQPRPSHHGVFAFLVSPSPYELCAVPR
Sequence of Thyrotropin-releasing hormone receptor (Homo sapiens) (P34981 whole entry, looked up): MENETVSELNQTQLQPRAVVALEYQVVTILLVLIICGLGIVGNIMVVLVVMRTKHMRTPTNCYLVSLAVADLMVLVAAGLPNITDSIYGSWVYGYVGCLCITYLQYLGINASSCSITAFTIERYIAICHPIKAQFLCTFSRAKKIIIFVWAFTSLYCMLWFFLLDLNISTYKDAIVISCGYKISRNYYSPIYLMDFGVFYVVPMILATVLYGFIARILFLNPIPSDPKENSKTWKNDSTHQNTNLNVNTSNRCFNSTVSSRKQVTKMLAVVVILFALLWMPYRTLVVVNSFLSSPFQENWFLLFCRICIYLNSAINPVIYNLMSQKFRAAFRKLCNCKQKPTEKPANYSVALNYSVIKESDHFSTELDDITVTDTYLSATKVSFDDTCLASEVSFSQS
Sequence of Nuclear receptor subfamily 1 group I member 2 (Homo sapiens) (O75469 whole entry, looked up): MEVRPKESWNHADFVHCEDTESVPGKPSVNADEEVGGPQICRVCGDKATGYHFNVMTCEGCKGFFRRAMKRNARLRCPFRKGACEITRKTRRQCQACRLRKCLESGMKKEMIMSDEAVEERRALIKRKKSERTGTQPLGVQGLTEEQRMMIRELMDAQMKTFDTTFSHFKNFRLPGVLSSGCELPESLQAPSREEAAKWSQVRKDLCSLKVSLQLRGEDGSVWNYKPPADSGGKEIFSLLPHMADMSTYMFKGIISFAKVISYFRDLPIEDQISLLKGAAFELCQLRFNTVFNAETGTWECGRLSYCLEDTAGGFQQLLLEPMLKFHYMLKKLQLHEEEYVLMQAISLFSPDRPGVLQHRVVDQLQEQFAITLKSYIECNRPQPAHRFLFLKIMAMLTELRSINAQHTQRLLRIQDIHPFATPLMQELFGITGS
Sequence of Nuclear receptor subfamily 1 group I member 2 (Rattus norvegicus) (Q9R1A7 whole entry, looked up): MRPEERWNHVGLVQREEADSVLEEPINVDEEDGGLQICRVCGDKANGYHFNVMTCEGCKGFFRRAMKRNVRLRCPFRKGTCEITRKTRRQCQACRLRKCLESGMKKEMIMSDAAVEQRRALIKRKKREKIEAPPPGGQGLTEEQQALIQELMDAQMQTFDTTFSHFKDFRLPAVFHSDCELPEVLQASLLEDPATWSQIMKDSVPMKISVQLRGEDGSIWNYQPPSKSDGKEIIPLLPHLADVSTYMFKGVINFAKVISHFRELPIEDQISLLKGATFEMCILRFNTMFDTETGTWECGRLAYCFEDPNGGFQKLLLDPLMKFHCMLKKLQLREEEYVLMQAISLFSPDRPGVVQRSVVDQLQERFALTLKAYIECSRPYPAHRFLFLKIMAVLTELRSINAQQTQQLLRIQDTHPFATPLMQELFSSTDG

Cc1cc(O)c(C(C)C)cc1Cl
63.3 µM (active) and inactive: Potency [20]
inactive: Potency [1] | Potency [2] | Potency [3] | Potency [4] | Potency [5] | outcome [6] | outcome [7] | outcome [8] | outcome [9] | Potency [10] | Potency [11] | Potency [12] | Potency [13] | outcome [14] | Potency [15] | Potency [16] | max activation [17] -0.692% | Potency [18] | Potency [19]

COc1ccccc1N=Nc1c(S(=O)(=O)O)cc2cc(S(=O)(=O)O)cc(NC(C)=O)c2c1O
inactive: Potency [2] | Potency [3] | Potency [4] | Potency [5] | outcome [6] | outcome [7] | outcome [8] | outcome [9] | Potency [10] | Potency [12] | outcome [14] | Potency [16]
active: Potency [1] 22.9 µM | Potency [11] 22.9 µM | Potency [13] 25.7 µM | Potency [20] 33.5 µM

CCCCN(CCCC)C(=S)SSC(=S)N(CCCC)CCCC
active: Potency [13] 27 µM | Potency [20] 28 µM
inactive: Potency [1] | Potency [2] | Potency [3] | Potency [4] | Potency [5] | outcome [6] | outcome [7] | outcome [8] | Potency [10] | Potency [11] | Potency [12] | outcome [14] | Potency [15]

CC#N
inactive: Potency [1] | Potency [2] | Potency [3] | Potency [4] | Potency [5] | outcome [6] | outcome [7] | outcome [8] | outcome [9] | Potency [10] | Potency [11] | Potency [12] | Potency [13] | outcome [14] | Potency [16] | Potency [20]

O=[N+]([O-])c1cccc(S(=O)(=O)NCCNS(=O)(=O)c2cccc([N+](=O)[O-])c2)c1
active: Potency [16] 13.3 µM | Potency [18] 7.94 µM | Potency [19] 14.1 µM
inactive: Potency [1] | Potency [2] | Potency [3] | Potency [4] | Potency [5] | outcome [6] | outcome [7] | outcome [8] | outcome [9] | Potency [10] | Potency [11] | Potency [13]

C[N+]1(C)CCC(=C(c2ccccc2)c2ccccc2)CC1
inactive: Potency [1] | Potency [2] | Potency [3] | Potency [4] | Potency [5] | outcome [6] | outcome [7] | outcome [8] | outcome [9] | Potency [10] | Potency [11] | Potency [12] | Potency [13] | outcome [14] | Potency [15] | Potency [16] | max activation [17] -1.49% | Potency [18] | Potency [19]
active: Potency [20] 12.3 µM

OC/C(Br)=C(\Br)CO
inactive: Potency [1] | Potency [2] | Potency [3] | Potency [4] | Potency [5] | outcome [6] | outcome [7] | outcome [8] | Potency [10] | Potency [11] | Potency [12] | Potency [13] | outcome [14] | Potency [15] | Potency [16]
active: Potency [20] 35.3 µM

COc1ccc(CCC(=O)c2c(O)cc(O[C@@H]3O[C@H](CO)[C@@H](O)[C@H](O)[C@H]3O[C@@H]3O[C@@H](C)[C@H](O)[C@@H](O)[C@H]3O)cc2O)cc1O
inactive: Potency [1] | Potency [2] | Potency [3] | Potency [4] | Potency [5] | outcome [6] | outcome [7] | outcome [8] | Potency [10] | Potency [11] | Potency [13] | outcome [14] | Potency [15] | Potency [20]

Nc1ccc(S(=O)(=O)O)cc1
inactive: Potency [1] | Potency [2] | Potency [3] | Potency [4] | Potency [5] | outcome [6] | outcome [7] | outcome [8] | outcome [9] | Potency [10] | Potency [11] | Potency [12] | Potency [13] | outcome [14] | Potency [15] | Potency [16]

O=C(O)c1snc(Cl)c1Cl
inactive: Potency [1] | Potency [2] | Potency [3] | Potency [4] | Potency [5] | outcome [6] | outcome [7] | outcome [8] | Potency [10] | Potency [11] | Potency [13] | outcome [14] | Potency [15] | Potency [16] | Potency [20]

CCOC(=O)c1ccccc1OC
inactive: Potency [1] | Potency [2] | Potency [3] | Potency [4] | Potency [5] | outcome [6] | outcome [7] | outcome [8] | Potency [10] | Potency [11] | Potency [12] | Potency [13] | outcome [14] | Potency [16] | Potency [20]

COCC(O)CO (stereo not drawn)
inactive: Potency [1] | Potency [2] | Potency [3] | Potency [4] | Potency [5] | outcome [6] | outcome [7] | outcome [8] | outcome [9] | Potency [10] | Potency [11] | Potency [12] | Potency [13] | outcome [14] | Potency [15] | Potency [16] | Potency [20]

CN1C(=O)CC(C)(c2ccccc2)C1=O (stereo not drawn)
inactive: Potency [1] | Potency [2] | Potency [3] | Potency [4] | Potency [5] | outcome [6] | outcome [7] | outcome [8] | Potency [10] | Potency [11] | Potency [12] | Potency [13] | outcome [14] | Potency [15] | Potency [16]

Nc1nccs1
inactive: Potency [1] | Potency [2] | Potency [3] | Potency [4] | Potency [5] | outcome [6] | outcome [7] | outcome [8] | outcome [9] | Potency [11] | Potency [12] | Potency [13] | outcome [14] | Potency [16] | max activation [17] -2.81% | Potency [18] | Potency [19]
active: Potency [20] 31.7 µM

CC(C)C(=O)O
inactive: Potency [1] | Potency [2] | Potency [3] | Potency [4] | Potency [5] | outcome [6] | outcome [7] | outcome [8] | Potency [11] | Potency [12] | Potency [13] | outcome [14] | Potency [15] | Potency [16] | Potency [20]
